# An excerpt weighted towards active compounds, which were near 2.4% of everything screened.
# Pol eta inh – inhibitors of human DNA polymerase eta; recombinant Pol eta, fluorescent DNA replication assay; Potency, µM (doses to about 114 µM), inactives show at the highest dose activity change, negative = inhibition, most hits filed as inhibitors; actives 1.2% (n = 390,000); further: on the % scale 0 is the no-effect control and ±100 the full control effect
#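 Pol eta at 10 nM preincubated with compounds 15 min at room temperature; reaction started with fluorescent substrate (50 nM final) and read kinetically at 0 and 10 min.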
# Pol iota inh – DNA polymerase iota (human) inhibition. actives 1% (n = 390,000). AID 588590. Pol iota fluorescent replication assay, 10 min. Potency, µM (top dose mostly 115 µM), without a hit: at the highest dose activity, negative = inhibition, usual class: inhibitors
#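 Pol iota at 10 nM preincubated 15 min with compounds at room temperature; reaction started with fluorescent substrate, 50 nM final. Fluorescence read kinetically at 0 and 10 min; buffer-only wells as negative control.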
# Pol beta inh – DNA polymerase beta (human) inhibition | Potency, µM (top dose mostly 114 µM), without a hit: at the top dose activity change, negative = inhibition, most hits filed as inhibitors | P06746 | Pol beta primer extension/strand displacement, fluorescence kinetic | actives 1.3% (n = 340,000); further: on the % scale 0 is the no-effect control and ±100 the full control effect
#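 Reaction started by 50 nM substrate onto compound-treated Pol beta (10 nM, 15 min preincubation, room temperature); plates read at 0 min and 10 min. Normalized concentration-effect data fitted by four-parameter Hill equation.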
# Pol kappa inh – DNA polymerase kappa (human) inhibition. Q9UBT6. purified Pol kappa, fluorescent DNA synthesis assay, 10 min. Potency, µM (highest dose often 107 µM), inactives show at the top dose activity, negative = inhibition, usual class: inhibitors. actives 0.53% (n = 400,000). AID 588579; further: on the % scale 0 is the no-effect control and ±100 the full control effect
#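 Kinetic fluorescence screen: compound preincubated 15 min RT with 10 nM enzyme; 50 nM substrate (final) initiates; reads at 0/10 min.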
# WRN inhibitor – blocks human WRN helicase; Q14191; WRN helicase unwinding, fluorescent forked duplex, kinetic; Potency, µM (series often up to 114 µM), without a hit: at the top dose activity change, negative = inhibition, usual class: inhibitors; actives 0.46% (n = 360,000); further: on the % scale 0 is the no-effect control and ±100 the full control effect; nearly all actives have a fitted effect of over 55% in size
#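 WRN at 20 nM final was preincubated with compound for 15 min at room temperature; reaction started with 100 nM forked duplex oligonucleotide carrying fluorophore and quencher plus 2 mM ATP (final). Unwinding followed kinetically by red fluorescence (ex 525/em 598 nm).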
# FEN1 inhibitor – inhibitors of human flap endonuclease 1; P39748; Recombinant FEN1 flap cleavage, fluorescence, 15 min; Potency, µM (highest dose often 114 µM), for the others: at the top dose activity change, negative = inhibition, most hits filed as inhibitors; actives 0.35% (n = 390,000); further: on the % scale 0 is the no-effect control and ±100 the full control effect; nearly all actives have a fitted effect of over 65% in size
#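 In this screen, 50 nM flap DNA substrate was added to 10 nM FEN1 pretreated with compound for 15 min at room temperature; cleavage was followed with reads at 0 and 15 min, and Hill fitting gave concentration–response parameters.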
# * marks the source's active call; other numbers are inactive results; ? = inconclusive; / = not tested or not shown; ! = a repeat was not active; [ ] = another dose, or the depositor's remark. The call rests on the fitted dose curve; in most records, active means well fitted curve in the direction sought with a large enough effect; inconclusive means small, poorly fitted or top-dose-only effect, or another doubt; inactive means no such curve, though single readings can be large; an effect the other way counts as inactive or inconclusive. Potency means the concentration at half of the fitted maximal effect.
SMILES,Pol eta inh,Pol iota inh,Pol beta inh,Pol kappa inh,WRN inhibitor,FEN1 inhibitor
CSc1cccc(NC(=O)CN(c2ccccc2)S(=O)(=O)N(C)C)c1,?,?,10µM*,-17%,-18%,7%
CCN(C(=O)CSc1nnc(-c2cc(OC)c(OC)c(OC)c2)o1)c1ccccc1,2%,?,10µM*,?,/,-20%
COc1cccc(CNC(=O)Cn2nc(C)c3sc4ccccc4c3c2=O)c1OC,-15%,-10%,-16%,-2%,/,12%
CC(=O)NN1C(=O)c2ccc(Oc3ccc4c(c3)C(=O)N(NC(C)=O)C4=O)cc2C1=O,/,/,11µM*,/,/,/
Cc1c(CC(=O)O)c(=O)oc2c(C)c3occ(-c4ccc(F)cc4)c3cc12,0%,-12%,50µM*,7%,-10%,?
COc1ccc(-c2ccc(/C=N/N3C(=O)C4C5C=CC(C6CC56)C4C3=O)o2)c([N+](=O)[O-])c1 (configuration not stated),?,5%,?,-8%,-12%,5%
O=C(Nc1ccc(OC(F)(F)F)cc1)c1noc2c1CCCC2,/,35%,-20%,-9%,/,2%
COC(=O)c1c(NC(=O)c2ccccc2)sc(C(N)=O)c1C,-16%,89µM*,14%,-6%,-5%[11.6 µM],1%
N#C/C(=C\c1cc(Cl)cc(Cl)c1)c1cccnc1,/,/,/,3%[19.4 µM],/,/
O=C(NC(=S)Nc1ccc(NC(=O)c2ccco2)cc1)c1ccccc1,0%,89µM*,45%,11%,-11%[11.6 µM],-1%
CCc1ccc(OCC(=O)Nc2c(C(=O)c3ccccc3)oc3ccccc23)cc1,-15%,26%,-1%,-2%,/,-2%
CN(C)[C@@H]1C(=O)C(C(=O)NCN2CCCC2)=C(O)[C@@]2(O)C(=O)C3=C(O)c4c(O)cccc4[C@@](C)(O)C3CC12 (some centres not stated),/,/,0.5µM*,/,/,/
CCOC(=O)c1c(-c2ccccc2)csc1NC(=O)c1cc(-c2ccc(Br)cc2)on1,-19%,-4%,-14%,2%,/,2%
CCOC(=O)Cc1csc(NC(=O)CSc2nc(-c3ccccc3)c(C#N)c(=O)[nH]2)n1,-7%,-9%,14%,3%,-4%,-2%
CCN(CC)c1sc(S(=O)(=O)c2ccccc2)nc1S(=O)(=O)c1ccc(C)cc1,-10%,3%,-3%,-7%,/,-9%
CCN(Cc1cccc(S(=O)(=O)O)c1)c1ccc(C(=C2C=CC(=[N+](CC)Cc3cccc(S(=O)(=O)O)c3)C=C2)c2ccc(O)cc2S(=O)(=O)O)cc1,/,2.2µM*,/,2.8µM*,/,13µM*
CC(C)c1ccc(NC(=O)C2(C)Cc3c(-c4ccc5c(c4)OCO5)ccnc3O2)cc1 (configuration not stated),/,/,/,/,-8%,/
NC(=O)c1ccsc1NC(=O)COC(=O)c1cc(=O)[nH]c2ccccc12,40µM*,?,/,-16%,?,9%
CCCN1CCCc2cc(CN)ccc21,89µM*,3.2µM*,10%,0%,-2%,-14%
COc1cc2nc(N(C)C)nc(NC3CCN(C)CC3)c2cc1OC,/,25µM*,/,?,/,28µM*
Cc1cc(NC(=O)CSCC(=O)N(c2ccc(F)cc2)C(C(=O)NC2CCCCC2)c2ccc(O)c(O)c2)no1 (configuration not stated),?,?,20µM*,-19%,0%,-11%
CC(C)(C)N=Cc1c(O)ccc2oc3c(c12)CCCC3,40µM*,?,0%,-75%,3%[11.6 µM],-32%
CCc1ccccc1NC(=O)CCS(=O)(=O)c1ccc(OC)cc1,?,31%,35µM*,-19%,-8%,3%
O=C(CCN1CCCC1Cc1ccccc1)c1ccc2c(c1)OCCO2 (configuration not stated),-13%,?,0%,0%,56µM*,-3%
COc1ccccc1C(=O)N/C(=C/c1ccc(Br)cc1)C(=O)NCC(=O)O,0%,23%,35%,-13%,-13%,3%
SMILES,Pol eta inh,Pol iota inh,Pol beta inh,Pol kappa inh,WRN inhibitor,FEN1 inhibitor
CCc1ccc2nc(N(CCCN(C)C)C(=O)c3ccc(S(=O)(=O)N(C)C4CCCCC4)cc3)sc2c1,-23%,-17%,-18%,?,-29%,79µM*
COc1ccc(NC(=O)c2ccco2)cc1NC(=O)COc1ccc(Cl)cc1C,79µM*,-4%,?,-11%,/,-9%
Cc1ccc(-n2c(O)c(C=Nc3cc(C)on3)c3ccccc3c2=O)c(C)c1,-11%,2%,?,-16%,50µM*,-18%
Cn1c2ccccc2c(=O)c2cc(C#CC3=CCCCC3)ccc21,45µM*,4µM*,/,?,-27%,-11%
CCOC(=O)c1ccc(N2C(=O)c3n[nH]c(-c4cccs4)c3C2c2cccc(OC)c2)cc1 (configuration not stated),-24%,-15%,0%,-3%,/,-1%
C[C@H](NC(=O)COc1ccccc1)C(=O)OCC(=O)c1cc2ccccc2o1,-13%,51%,/,-2%,2%,2%
CC(=O)N1CCc2c(sc(NC(=O)C3CC3)c2-c2nc3ccccc3s2)C1,25µM*,48%,24%,-19%,-14%,?
O=C(c1ccccc1)c1c(O)cc(-c2ccccc2)oc1=O,-9%,-5%,16µM*,-17%,-21%,-4%
Nc1ncnc2c1ncn2[C@H]1O[C@@H](CSCC[C@@H](N)C(=O)O)[C@H](O)[C@@H]1O,/,/,/,7%[19.4 µM],/,/
CN1CCN(c2ncc3nc(CCc4ccccc4)c(=O)n(C)c3n2)CC1,/,/,/,0%[60.1 µM],/,/
Cc1ccc(C)c(NC(=O)c2nn(C)c3c2CS(=O)(=O)c2ccccc2-3)c1,-9%,24%,36%,0%,/,-17%
Cc1ccc(Nc2nc(C)cc(C)n2)c(C(=O)O)c1,-9%,14%,26%,-5%[60.1 µM],/,-6%
COc1ccc(-c2noc(-c3nnn(-c4ccc(C(C)C)cc4)c3C)n2)cc1OC,/,-11%,?,22%,/,-8%
CCOc1ccc(N=C2NC(=O)/C(=C/C(=O)OC)S2)cc1,-13%,-6%,58%,-17%,-20%,4%
CCOc1ccc(NC(=O)c2ccc3c(SCC(=O)O)c4c(nc3c2)CCCC4)cc1,?,41%,-2%,8%,-11%,-6%
CCn1cc(C(=O)NCCCOC(C)C)c(=O)c2cc(S(=O)(=O)N(C)C3CCCCC3)ccc21,-20%,8%,3%,-1%,/,4%
Cc1cc(C)c2nc(Cl)c(CN(Cc3ccco3)C(=O)Nc3ccccc3C)cc2c1,-7%,89µM*,1%,-8%,-13%,-3%
N#Cc1ccsc1NC(=O)CSc1nnnn1-c1ccc(O)cc1,50µM*,?,?,0%,?,-23%

# High-throughput results deposited in PubChem BioAssay by National Center for Advancing Translational Sciences (NCATS).
